Consider 51 compounds from PubChem BioAssay AID1839 (Johns Hopkins Ion Channel Center, 2009).

In all, about 2,400 compounds went through this assay and about 220 (9.2%) were called active. This excerpt belongs to a sample that is enriched for actives. Values without a mark were called inactive.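 Rule for the calls: active = signal change above the mean of dofetilide-free buffer controls plus 3 SD, so a positive margin; inactive = the rest.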

The assay is described as follows: thallium signal changes without hERG – cell-based, CHO-K1 parental line, FluxOR thallium flux, counter-screen for hERG block protection project, confirmation (AID 1839).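 Note: compounds applied alone with no dofetilide to cells lacking hERG.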 Particulars: CHO-K1 parental cells, FluxOR thallium flux fluorescence; at 10 µM.
In the case of `CCn1c(O)c(N=NC2=NC(=O)CS2)c2ccccc21`, the signal change vs control minus 3*SD hit threshold (margin above threshold, higher = more increase) was -27%.
Regarding `Cc1ccc(C(C)NC(=O)c2cccs2)cc1C` (stereo unspecified), the signal change vs control minus 3*SD hit threshold (margin above threshold, higher = more increase) was -16.2%.
Regarding `Cc1cccc(C)c1NC(=O)Cn1cnc2c(=O)n(C)c(=O)n(C)c21`, the signal change vs control minus 3*SD hit threshold (margin above threshold, higher = more increase) was -26.9%.
The result for `O=c1c(-c2ccccc2)[n+]([O-])c2ccccc2n1O` reads -26.3%.
Take `CCC1(c2ccc(Cl)cc2)NC(=S)N(c2ccc(C)cc2)N1` (stereo unspecified): the signal change vs control minus 3*SD hit threshold (margin above threshold, higher = more increase) was 18.9% (active).
Take `O=c1c2ccc(Cl)cc2nc(-c2ccc([N+](=O)[O-])cc2)n1O`: the signal change vs control minus 3*SD hit threshold (margin above threshold, higher = more increase) is -15.4%.
In the case of `Cc1ccc2[nH]c3c(c2c1)CNCC3`, the signal change vs control minus 3*SD hit threshold (margin above threshold, higher = more increase) is -32%.
Regarding `O=C(Cn1cncn1)c1ccccc1Br`, the signal change vs control minus 3*SD hit threshold (margin above threshold, higher = more increase) is -37.9%.
In the case of `CNC(=S)N/N=C/c1cc(Br)cc(Br)c1O`, the signal change vs control minus 3*SD hit threshold (margin above threshold, higher = more increase) was -14.8%.
Take `CCOC(=O)C1=NN(C(=O)c2cccc(Br)c2)C(O)(C(C)(C)C)C1` (stereo unspecified): the signal change vs control minus 3*SD hit threshold (margin above threshold, higher = more increase) is 49.8% (active).
Take `CCc1cccc(C)c1NC(=O)C1=C(C(=O)O)CCCC1`: the signal change vs control minus 3*SD hit threshold (margin above threshold, higher = more increase) is -33.6%.
On to `COc1ccccc1C(=O)NNC(=O)C(=O)NC1CCCCC1`, for which the signal change vs control minus 3*SD hit threshold (margin above threshold, higher = more increase) was 14.6% (active).
Turning to `Cc1ccccc1C(=O)NNC(=O)C(=O)Nc1cccc(Cl)c1C`, the signal change vs control minus 3*SD hit threshold (margin above threshold, higher = more increase) was -1.4%.
For `CCOc1ccccc1NC(=S)NC(=O)c1ccco1`, the signal change vs control minus 3*SD hit threshold (margin above threshold, higher = more increase) was -16.7%.
Take `CCOC(=O)N1CCN(C(=O)COC(=O)c2cc(Cl)c(O)c(Cl)c2)CC1`: the signal change vs control minus 3*SD hit threshold (margin above threshold, higher = more increase) is -24.7%.
`O=c1oc2ccccc2c(Cl)c1CN1CCCCC1`: the signal change vs control minus 3*SD hit threshold (margin above threshold, higher = more increase) was -42.9%.
Consider `CCCn1nnnc1SCC(=O)Nc1nnc(CC)s1`, for which the signal change vs control minus 3*SD hit threshold (margin above threshold, higher = more increase) was -22.9%.
Consider `Cc1nn(CCC(=O)NNC(=S)Nc2ccc(F)cc2)c(C)c1[N+](=O)[O-]`, for which the signal change vs control minus 3*SD hit threshold (margin above threshold, higher = more increase) is -35.8%.
Turning to `COc1ccc(-c2cc(C(F)(F)F)nc(SCC(=O)NCc3cccs3)n2)cc1`, the signal change vs control minus 3*SD hit threshold (margin above threshold, higher = more increase) was -17.2%.
In the case of `CCC(=O)Nc1ccc(N2CCOCC2)c(S(=O)(=O)Nc2ccc(OC)cc2)c1` it was -21.7%; in that of `O=C(COc1ccc2ccccc2c1)NNC(=O)C(=O)Nc1ccccc1`, 15.8% (active).
`Cc1cc2c(cc(C(=O)OC(C(=O)NCc3ccco3)C(C)C)n2C)o1` (stereo unspecified): the signal change vs control minus 3*SD hit threshold (margin above threshold, higher = more increase) was -12.7%.
The result for `S=c1nc[nH]c2c1sc1nc(N3CCOCC3)c3c(c12)CCCC3` reads 1.1% (active); that for `COCCn1c(=S)[nH]c2sc3c(c2c1=O)CCCC3`, -5.6%; that for `O=C(N/N=C/c1ccc(OC(F)F)cc1)C1=COCCO1`, -28.8%.
Consider `CC1=C(C#N)C(Nc2cc(C)ccn2)(C(F)(F)F)C(=O)N1` (stereo unspecified), for which the signal change vs control minus 3*SD hit threshold (margin above threshold, higher = more increase) is -31.1%.
For `CCc1ccc(C(=O)CSc2nc3ccccc3c(=O)[nH]2)cc1`, the signal change vs control minus 3*SD hit threshold (margin above threshold, higher = more increase) was -26.7%.
Turning to `Cc1sc2ncnc(SCC(=O)NC(=O)c3cccn3C)c2c1C`, the signal change vs control minus 3*SD hit threshold (margin above threshold, higher = more increase) was -30.1%.
Regarding `O=C(CCc1nc(-c2ccccc2)no1)N1CCCC1`, the signal change vs control minus 3*SD hit threshold (margin above threshold, higher = more increase) is -26.5%.
For the compound `CCC1=NN(C(=O)c2ccc(Cl)cc2)C(O)(c2ccccc2)C1` (stereo unspecified), the signal change vs control minus 3*SD hit threshold (margin above threshold, higher = more increase) is -32.2%.
For the compound `CCc1ccc(NC(=S)Nc2cccc(OC)c2)cc1`, the signal change vs control minus 3*SD hit threshold (margin above threshold, higher = more increase) was -32.4%.
Turning to `CCOC(=O)c1c(NC(=S)NC)sc2c1CC(C)(C)SC2`, the signal change vs control minus 3*SD hit threshold (margin above threshold, higher = more increase) is 22.5% (active).
For the compound `CCOC(=O)NC(=S)Nc1ccc(C(C)(C)C)cc1Br`, the signal change vs control minus 3*SD hit threshold (margin above threshold, higher = more increase) was -0.4%.
`CCc1cc2cc(C)cc(C)c2[nH]c1=S`: the signal change vs control minus 3*SD hit threshold (margin above threshold, higher = more increase) is -11.2%.
Take `CCOC(=O)c1[nH]c(=O)[nH]c1COC(=O)c1cc2ccccc2o1`: the signal change vs control minus 3*SD hit threshold (margin above threshold, higher = more increase) is -34.3%.
In the case of `COC(=O)c1c(NS(=O)(=O)c2ccc3ccccc3c2)sc2c1CCCC2`, the signal change vs control minus 3*SD hit threshold (margin above threshold, higher = more increase) was -22.4%.
Take `CCCCCCCC/C=C\CCCCCCCC(=O)O`: the signal change vs control minus 3*SD hit threshold (margin above threshold, higher = more increase) is -20.7%.
On to `Cc1ccc(NC(=O)C(=O)NNC(=O)c2ccccc2C)cc1Cl`, for which the signal change vs control minus 3*SD hit threshold (margin above threshold, higher = more increase) was 35% (active).
For the compound `O=C(NC(=S)N1CCc2ccccc21)c1ccccc1Cl`, the signal change vs control minus 3*SD hit threshold (margin above threshold, higher = more increase) was 9% (active).
Turning to `COc1cccc2sc(Nc3nc(-c4ccccn4)cs3)nc12`, the signal change vs control minus 3*SD hit threshold (margin above threshold, higher = more increase) was -29.4%.
For the compound `COc1ccc(-c2csc(NC(=S)NC(=O)c3ccco3)n2)cc1`, the signal change vs control minus 3*SD hit threshold (margin above threshold, higher = more increase) was -14%.
For the compound `Cc1ccc(-c2n[nH]c(=S)nc2-c2ccc(C)cc2)cc1`, the signal change vs control minus 3*SD hit threshold (margin above threshold, higher = more increase) was -27.5%.
In the case of `Cc1cccc(NC(=S)NC(=O)c2ccc(Br)o2)c1C`, the signal change vs control minus 3*SD hit threshold (margin above threshold, higher = more increase) was -13.6%.
For `O=c1c(-c2ccc(Cl)cc2)[n+]([O-])c2ccccc2n1O`, the signal change vs control minus 3*SD hit threshold (margin above threshold, higher = more increase) was 29.3% (active).
In the case of `COc1cccc(C(=O)NNC(=O)C(=O)Nc2ccc(OC)cc2OC)c1`, the signal change vs control minus 3*SD hit threshold (margin above threshold, higher = more increase) was -6.2%.
Regarding `C=CCn1c(=S)[nH]c2scc(-c3ccc(C)o3)c2c1=O`, the signal change vs control minus 3*SD hit threshold (margin above threshold, higher = more increase) is 27.1% (active).
As for `O=C1NC(=S)SC1=C1CCCCCC1`, the signal change vs control minus 3*SD hit threshold (margin above threshold, higher = more increase) was 26% (active).
Turning to `Cc1ccc(C(=O)NC(=S)N(C)Cc2ccccc2)cc1`, the signal change vs control minus 3*SD hit threshold (margin above threshold, higher = more increase) was -19.2%.
In the case of `O=C(O)c1ccccc1P(=O)(c1ccccc1)c1ccccc1` it was -29.2%; in that of `O=C(O)CN1C(=O)c2ccc(Oc3ccc4c(c3)C(=O)N(CC(=O)O)C4=O)cc2C1=O`, -18.4%.
In the case of `N=C1S/C(=C\c2ccc(-c3cccc(Cl)c3)o2)C(=O)N1c1nccs1` it was -18.8%.
